Sm TGR inh: blocks Schistosoma mansoni thioredoxin glutathione reductase; Q962Y6; purified TGR, DTNB reduction, TNB absorbance 405 nm; Potency, µM (top dose mostly 114 µM), hits mostly inhibitors; actives 3% (n = 360,000); AID 485364; also: nearly all actives have a fitted effect of over 60% in size
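TGR 20 nM + NADPH 100 uM (dispensed conc.), cpd preinc 15 min RT; start with NADPH (500 uM addition) then DTNB (15 mM addition). Kinetic TNB absorbance, 405 nm filter. Four-parameter Hill fit across titration.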
Pf growth 48h: inhibits P. falciparum growth in the first generation, 48 h; AID 504832; Potency, µM (top dose mostly 28.7 µM), usual class: inhibitors; P. falciparum luciferase growth in erythrocytes, 48 h; actives 5.9% (n = 310,000)
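In quantitative HTS format, infected erythrocytes bearing luciferase-reporter parasites were treated for a single generation at 37 C. Luminescence after adding detection reagent served as the growth measure.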
SARS PLpro yeast: SARS-CoV PLP inhibition in yeast. S. cerevisiae expressing SARS-CoV PLpro, growth rescue. Potency, µM (highest dose often 32.9 µM), usual class: activators. actives 0.19% (n = 330,000); calls by dose curve; also: nearly all actives have a fitted effect of over 55% in size
HCMV antiviral: blocks human cytomegalovirus replication. HFF cells, HCMV-luciferase reporter, 72 h; stronger effect = lower value. activity change, negative = inhibition, % at 57.5 µM. actives 4.5% (n = 410,000); in the data active = activity change below about -60%; inconclusive = no clear call, values can overlap the other calls; inactive = above about -39%
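Screen run at 2 compound doses on HFFs infected with reporter HCMV, MOI 1 PFU/cell. Luciferase activity from cell lysates at 72 h post infection gave inhibition relative to buffer-only and Salinomycin wells.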
HCV inh: blocks hepatitis C virus. Potency, µM (titrated, usually from 41.8 µM), most hits filed as inhibitors. Huh7.5.1 HCVcc-Cre infection, luciferase reporter, 44 h. actives 3.4% (n = 340,000). AID 651820
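Cells seeded at 1,000/well and cultured 4 h, then compounds added followed by HCVcc-Cre virus (~0.5 moi). After 44 h further culture, luciferase substrate was added, plates held 15 min at room temperature, and luminescence read for 15 sec.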
Pf growth 96h: inhibits malaria parasite growth, 96 h; P. falciparum luciferase reporter growth, 96 h; Potency, µM (highest dose often 28.7 µM), hits mostly inhibitors; actives 6.9% (n = 320,000)
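Compounds incubated with erythrocytes infected by luciferase-expressing P. falciparum (2% hematocrit, 0.05% parasitemia final) for 96 hours, 37 C in 5% CO2. Growth inhibition scored as decreased luciferase luminescence.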
Each line names hits and unclear results; the compound was inactive in the other large screens. Rows were chosen to be rich in hits. Some 15% of all compounds tested hit in one or more screens of this group. Unless noted, calls follow the shape of the dose curve; as a rule, active = well fitted curve in the direction sought with a large enough effect; inconclusive = small, poorly fitted or top-dose-only effect, or another doubt; inactive = no such curve, though single readings can be large; an effect the other way counts as inactive or inconclusive.

Cc1ccc(Cl)cc1Nc1nc2ccccc2c2nncn12	none (no result: Pf growth 48h, SARS PLpro yeast, HCV inh, Pf growth 96h)
CCc1cc(C(=O)NC2CCCc3c2cnn3-c2cccc(C)c2C)n(C)n1 (stereo unspecified)	HCMV antiviral -86, HCV inh inconclusive
Oc1ccc(Cl)c2cccnc12	Pf growth 48h 13µM, HCV inh inconclusive, Pf growth 96h 12µM (no result: Sm TGR inh, SARS PLpro yeast)
COc1ccccc1N(CC(O)COc1ccc(C)cc1)S(=O)(=O)c1ccccc1 (stereo unspecified)	Pf growth 48h inconclusive, Pf growth 96h 2.1µM
CCn1c(SCc2ccccc2C)nc(=O)c2c(C(=O)OC)cc(C3CC3)nc21	none (no result: Pf growth 48h, SARS PLpro yeast, HCV inh, Pf growth 96h)
COc1ccc2nc(Cl)c(C3CC(c4ccco4)=NN3C(=O)CCCC(=O)O)cc2c1 (stereo unspecified)	Sm TGR inh 8.9µM, Pf growth 48h inconclusive
Cc1ccc(NS(=O)(=O)c2cccc(C(=O)NCC(c3cccs3)N3CCOCC3)c2)cc1 (stereo unspecified)	Pf growth 48h inconclusive, HCV inh inconclusive, Pf growth 96h inconclusive
O=C(Nc1ccc(N2CCOCC2)c(Cl)c1)c1cc2ccccc2o1	HCV inh inconclusive (no result: HCMV antiviral)
O=C(NC1CCCC1)C(c1cccnc1)N(CCc1ccccc1)C(=O)c1ccco1 (stereo unspecified)	Pf growth 48h 5.2µM (no result: Sm TGR inh)
COc1ccc(C2c3[nH]c4ccccc4c3CCN2C(=O)c2cn3ccccc3n2)c(F)c1 (stereo unspecified)	Pf growth 48h 15µM, Pf growth 96h inconclusive
CC(C)(C)OC(=O)N1C[C@@]23C[C@H](c4cccc(F)c4)[C@@H](C[C@@H]2S1(=O)=O)O3	none (no result: Sm TGR inh, Pf growth 48h, SARS PLpro yeast, HCV inh, Pf growth 96h)
Cc1ccccc1-c1cc2nc(NCc3ccc4occc4c3)n(C)c(=O)c2s1	none (no result: Sm TGR inh, Pf growth 48h, SARS PLpro yeast, HCV inh, Pf growth 96h)
COc1ccc(NC(=O)CN(C)C2=NS(=O)(=O)c3ccccc32)cc1Cl	none (no result: Sm TGR inh, Pf growth 48h, Pf growth 96h)
COc1ccc(CN2CCC(n3nccc3NC(=O)C3CCCC3)CC2)c(OC)c1	Pf growth 48h inconclusive
COc1ccc(NC(=O)c2c(NCc3ccc(N(C)C)cc3)sc3c2CCC3)cc1	Sm TGR inh 32µM (no result: Pf growth 48h, SARS PLpro yeast, HCV inh, Pf growth 96h)
CCOC(=O)c1ccc(N2C(=O)CC(N3CCC(O)(c4ccc(Br)cc4)CC3)C2=O)cc1 (stereo unspecified)	Sm TGR inh 50µM (no result: Pf growth 48h)
CCOC(=O)c1ccc(N2C(=O)CC(N3CCN(Cc4ccccc4)CC3)C2=O)cc1 (stereo unspecified)	none (no result: Pf growth 96h)
Cc1nn2c(=O)cc(COC(=O)c3cccc(NC(=O)COc4ccc(C)c(C)c4)c3)nc2s1	HCMV antiviral -62 (no result: Pf growth 48h, SARS PLpro yeast, HCV inh, Pf growth 96h)
CC(C)(C)C(=O)/C=c1\[nH]c(=O)/c(=C\c2ccccc2F)s1	HCV inh inconclusive
COc1cccc(OC)c1OCCOc1ccc(C(=O)c2ccccc2)cc1	HCMV antiviral -66, HCV inh inconclusive, Pf growth 96h 0.37µM
CC(=O)c1cccc(NC(=O)c2sc(-n3nc(C)c(Cc4ccc5c(c4)OCO5)c3C)nc2C)c1	none (no result: Pf growth 48h, SARS PLpro yeast, HCV inh, Pf growth 96h)
N#CC1(c2ccccc2)CCN(C2CC(=O)N(c3cccc(F)c3)C2=O)CC1 (stereo unspecified)	Sm TGR inh 45µM, Pf growth 96h 8.3µM
COc1ccc(O)c(CN2CCC(n3nccc3NC(=O)C3CCCC3)CC2)c1	Sm TGR inh inconclusive, Pf growth 48h 13.1µM, Pf growth 96h inconclusive
COc1ccc(CCNC(=O)COc2coc(CN3c4ccccc4CC3C)cc2=O)cc1OC (stereo unspecified)	Pf growth 48h 9.3µM, HCMV antiviral inconclusive, HCV inh 11µM, Pf growth 96h inconclusive
c1ccc2c3c([nH]c2c1)C(C1CCCCC1)N(Cc1ncc[nH]1)CC3 (stereo unspecified)	Pf growth 48h 2.1µM, Pf growth 96h inconclusive
N/C(=N\c1nc2ccccc2o1)NC(=O)c1ccc([N+](=O)[O-])cc1	HCMV antiviral inconclusive, HCV inh inconclusive
COc1ccc(Cl)cc1N(CC(=O)N1CCCCCC1)S(C)(=O)=O	none
CCN(CC)CCOC(=O)c1ccc(N/C=C(/C#N)c2nc(-c3cc4ccccc4oc3=O)cs2)cc1	Sm TGR inh inconclusive, Pf growth 48h 0.0828µM, Pf growth 96h 0.147µM
CC1=CC(C)(C)Nc2ccc(OC(=O)C(Cc3ccccc3)N3C(=O)c4ccccc4C3=O)cc21 (stereo unspecified)	Pf growth 48h inconclusive, HCMV antiviral inconclusive
C/C(N=Nc1nc2ccccc2s1)=N\Nc1ccccc1O	Pf growth 48h 2.6µM, HCMV antiviral inconclusive, HCV inh inconclusive
